# Assay outcomes from PubChem.
# Compounds with a hit are over-represented: about 6% of the library has one in this group of screens.
# Sfp PPTase inh – blocks B. subtilis Sfp PPTase activity; Q9F4F7; Biochemical Sfp PPTase activity, qHTS; Potency, µM, inactives show largest response in the series, negative = inhibition, hits mostly inhibitors; actives 3.5% (n = 310,000); AID 1490;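 note: the enzyme is Sfp with the accession as filed and its product quenches rhodamine fluorescence; 0% = enzyme reaction without inhibitor and -100% = no enzyme wells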
#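 Reaction rates are the 30-min fluorescence difference (ex 525, em 598 nm) in wells containing 15 nM Sfp, 5 uM rhodamine-CoA and 12.5 uM BHQ-2-YbbR at pH 7.6 with 10 mM MgCl2.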
# Tau fluor counter – counter-screen for tau fibril formation inhibitors; actives 0.93% (n = 280,000); tau K18 P301L Alexa594 fluorescence, heparin fibrillization; AID 1463; Potency, µM (highest dose often 57.7 µM), for inactives: at the highest dose activity change, negative = decrease; note: nearly all actives have a fitted effect of over 55% in size
#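 Human K18 P301L tau (15 uM unlabeled plus 0.24 uM Alexa 594-labeled, final) in 100 mM sodium acetate pH 7 was mixed with compound and 20 uM heparin and incubated 6 hr at 37 C.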
# Tau FP inhib – tau fibrillization inhibition (FP); P10636; K18 P301L tau heparin fibrillization, Alexa594 FP, 6 h; Potency, µM (highest dose often 57.7 µM), for the others: top-dose activity, negative = inhibition, actives largely listed as inhibitors; actives 0.39% (n = 280,000); note: nearly all actives have a fitted effect of over 55% in size
#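 Human tau K18 […] P301L fragment, 15 uM unlabeled plus 0.24 uM Alexa 594-labeled tau (final), with compound and 20 uM heparin in 100 mM sodium acetate pH 7; 6 hr at 37 C, then Alexa 594 FP read.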
# Tau fibril ThT – blocks human tau fibril formation measured by thioflavin T; P10636; recombinant tau K18 P301L (four-repeat tau fragment), heparin-induced fibrillization, ThT fluorescence; Potency, µM (series often up to 57.4 µM), for inactives: top-dose activity, negative = inhibition, actives largely listed as inhibitors; actives 2.1% (n = 270,000); AID 1460; note: nearly all actives have a fitted effect of over 55% in size
#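 Aggregation was driven by heparin (20 uM final) acting on recombinant tau […] bearing P301L in 100 mM sodium acetate pH 7; fibrils were detected with Thioflavin T.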
# VDR inhibitor – vitamin D3 receptor (human) inhibition; P11473; VDR-SRC2-3 peptide fluorescence polarization, 2 h; Potency, µM, inactives show max response, negative = inhibition, hits mostly inhibitors; actives 0.93% (n = 400,000); AID 504847
#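 The screen uses fluorescence polarization to detect compounds that interfere with recruitment of the SRC2-3 coactivator peptide to VDR; plates are read after 2 h at room temperature.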
# PLK1 PBD block – blocks phosphopeptide binding to human PLK1 polo-box domain. P53350. Plk1 PBD binding of FITC phosphopeptide, fluorescence polarization. Potency, µM, for inactives: max response, negative = inhibition, usual class: inhibitors. actives 2.8% (n = 360,000). AID 720504; note: series mostly up to about 57 µM; nearly all actives have a fitted effect of over 65% in size
# Target sequence (P53350 whole entry, looked up, the tested form may be a part): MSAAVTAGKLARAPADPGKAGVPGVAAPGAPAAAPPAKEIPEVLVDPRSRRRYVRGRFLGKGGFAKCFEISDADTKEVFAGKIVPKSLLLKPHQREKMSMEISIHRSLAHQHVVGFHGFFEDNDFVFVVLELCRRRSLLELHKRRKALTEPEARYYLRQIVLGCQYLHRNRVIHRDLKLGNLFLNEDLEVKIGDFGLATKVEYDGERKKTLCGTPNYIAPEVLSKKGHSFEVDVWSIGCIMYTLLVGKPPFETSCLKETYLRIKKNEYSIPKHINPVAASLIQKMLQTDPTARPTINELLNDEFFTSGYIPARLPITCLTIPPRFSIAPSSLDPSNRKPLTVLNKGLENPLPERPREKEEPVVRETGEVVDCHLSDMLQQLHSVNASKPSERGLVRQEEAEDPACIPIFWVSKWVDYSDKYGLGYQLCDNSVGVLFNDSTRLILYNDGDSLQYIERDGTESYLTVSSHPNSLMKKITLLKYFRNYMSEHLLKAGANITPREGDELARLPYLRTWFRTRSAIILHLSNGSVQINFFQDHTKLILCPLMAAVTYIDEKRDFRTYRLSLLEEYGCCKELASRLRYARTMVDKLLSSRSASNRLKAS
# Starred values were filed as active, the others as inactive; ? = inconclusive; . = not tested or not shown; [ ] = another dose, or the depositor's remark. Calls come from the whole dose curve; as a rule, active = well fitted curve in the direction sought with a large enough effect; inconclusive = small, poorly fitted or top-dose-only effect, or another doubt; inactive = no such curve, though single readings can be large; an effect the other way counts as inactive or inconclusive. Unless noted, % is set by controls: 0 for no effect and ±100 for the full control effect; potency is the fitted concentration of half-maximal effect.
SMILES,Sfp PPTase inh,Tau fluor counter,Tau FP inhib,Tau fibril ThT,VDR inhibitor,PLK1 PBD block
CCN(CC)CCN(C(=O)c1ccc2c(c1)CCCC2)c1nc2ccc(OC)cc2s1,79µM*,.,.,.,-1%,-9%
CCOC(=O)c1ccc(-n2c(=S)sc3c(=O)[nH]c(C)nc32)cc1,13µM*,-9%,-5%,?,50µM*,5.3µM*
COc1ccc(-c2nn(C)c3sc(C(=O)NCc4ccco4)cc23)cc1OC,-19%,9%,7%,13%,6%,27µM*
O=C1c2ccccc2[C@@H]2C[C@@H](O)[C@H](Nc3cccc4ccccc34)CCN12,.,.,.,.,8%,-20%
CCCCc1cc(=O)oc2cc(C)c3c(C(C)(C)C)coc3c12,.,?,-6%,?,6%,.
CC(C)c1nc2sc3c(SCC(=O)NCc4ccco4)ncnc3c2c2c1CCC2,25µM*,2%,-5%,-3%,-10%,?
COC(=O)N/N=C/c1cc(N=Nc2ccccc2)ccc1O,7%,?,2%,1.1µM*,1%,4%
Cc1ccc2cc(CN(C(=O)c3ccco3)c3ccccc3C)c(=O)[nH]c2c1,50µM*,0%,-5%,-7%,-15%,-23%
CCCc1cc(N2CCN(c3cc(Cl)ccc3C)CC2)n2cnnc2n1,.,-3%,-6%,?,-6%,.
CCN(CC)S(=O)(=O)c1ccc2[nH]cc(C(=O)NCCC3=CCCCC3)c(=O)c2c1,2%,?,11µM*,7%,8%,-1%
COc1ccc(S(=O)(=O)CC(=O)c2cc3cccc(C)c3oc2=O)cc1,-5%,.,.,.,-25%,27µM*
CCOc1cc(CNCCO)cc(Br)c1OCc1ccc(Cl)cc1,?,-16%,-8%,-10%,-13%,-10%
COc1ccc(N2Cc3cccc(C(=O)NC(C)CCc4ccco4)c3C2=O)cc1 (stereo not given),45µM*,-14%,-12%,?,?,?
O=C(/C=C/c1ccccc1)c1ccc(O)cc1,-14%,-21%,7%,?,45µM*,.
CC(=O)Nc1cccc(NC(=O)CSc2n[nH]c(-c3ccccc3)n2)c1,.,.,.,.,-24%,1%
CC(C)CN(C(=O)COC(=O)c1ccc2c(c1)NC(=O)CS2)C1CCS(=O)(=O)C1 (stereo not given),50µM*,-6%,-5%,?,-19%,21µM*
CCSS(=O)(=O)c1cccc2cccnc12,20µM*,10%,?,?,16µM*,2.7µM*
COc1ccc(C2=CC(c3sccc3C)n3nnnc3N2)cc1 (stereo not given),50µM*,-15%,-5%,-14%,-6%,-5%
O=C(CSc1ncn[nH]1)c1ccccc1,56µM*,-4%,-12%,-10%,?,24µM*
Cc1ccc(Nc2nc(NCCO)nc3c2cnn3C)cc1Cl,3%,.,.,.,?,19µM*
CC(=O)c1cc2c(cc1NC(=O)CCn1cccc1)OCO2,50µM*,-12%,-12%,-11%,10%,-1%
Cn1c(N)c(C#N)c2c(c1=S)COC(C)(C)C2,10%,-7%,-5%,-6%,-3%,-8%
Cc1ccc(C(=O)CCS(=O)(=O)c2ccc(Br)cc2)cc1,3%,.,.,.,-26%,?
COc1ccc(N/C=C/c2nc(SC)nnc2C)cc1,2%,-17%,8%,3.2µM*,4%,10%
Cc1cc(NC(=O)C(Cl)Cl)cc2c1OCO2,.,.,.,.,-6%,-9%
SMILES,Sfp PPTase inh,Tau fluor counter,Tau FP inhib,Tau fibril ThT,VDR inhibitor,PLK1 PBD block
O=C(COC(=O)c1ccc(O)cc1)NC1CCCCCCC1,.,.,.,.,.,-5%
COc1cc(NC(=S)N2CCN(c3ccccn3)CC2)c(OC)cc1Cl,10%,0%,0%,6%,?,24µM*
C[C@@H]1CN([C@H](C)CO)C(=O)CCCn2cc(nn2)CO[C@H]1CN(C)C(=O)Nc1cccc(Oc2ccccn2)c1,.,.,.,.,.,-16%
S=C1NCCNC(=S)NCCOCCOCCN1,27%,-10%,1%,-6%,8%,27µM*
O=C(NCc1cccnc1)C1C2C=CC(C2)C1C(=O)Nc1cccc(C(F)(F)F)c1 (stereo not given),.,.,.,.,.,-1%
CC(=O)CCN1CCOCC1,-9%,-4%,-1%,-11%,12%,-3%
O=C(Nc1ccc(S(=O)(=O)Nc2cnc3ccccc3n2)cc1)c1ccc(Cl)c([N+](=O)[O-])c1,31%,.,.,.,?,42µM*
N#CC1=C(SCC(=O)c2cc3ccccc3oc2=O)NC(=O)C(C#N)C12CCCC2 (stereo not given),-18%,?,1%,?,13%,?
COc1ccc(/C=C2/SC(=S)N(CC(=O)O)C2=O)cc1OCc1ccc(Cl)cc1,-33%,.,.,.,?,30µM*
O=C1NC(=O)C(c2ccccc2)(c2ccc(Cl)cc2Cl)N1 (stereo not given),.,.,.,.,-20%,3%
CC1(C)Cc2c(C#N)c(N)n(-c3ccccc3)c(=S)c2CO1,12%,-20%,-16%,?,27%,11µM*
CCC(=O)NNC(=O)Cc1c(C)n(C(=O)c2ccc(Cl)cc2)c2ccc(OC)cc12,1%,.,.,.,12%,4%
Oc1ccccc1/C=N/N1CCN(c2ccccn2)CC1,11%,-25%,-3%,?,5%,-4%
CNC(=O)c1nc(C)n(-c2ccc(Cl)cc2Cl)n1,13%,3%,-15%,4%,?,3.8µM*
CCN(CC)CCNC(=S)Nc1ccc(F)cc1,28µM*,-5%,-2%,2%,-14%,5%
NC(=O)c1ccc(NC(=O)COC(=O)c2c3c(nc4ccccc24)/C(=C\c2cccs2)CCC3)cc1,9%,?,4.5µM*,-10%,-24%,-15%
CC(C)(Oc1ccc(CCNC(=O)c2ccc(-c3ccccc3)o2)cc1)C(=O)O,15%,-5%,?,-20%,6%,-13%
S=c1[nH]c2cc3c(cc2[nH]1)OCCO3,12%,-10%,-4%,-7%,1%,-20%
Cc1ccc(NCc2nc3ccccc3n2C)cc1,?,3%,7%,7%,-1%,-3%
